Source: PubChem (National Center for Advancing Translational Sciences (NCATS))
Shiga toxin inh: A qHTS for Small Molecule Inhibitors of Shiga Toxin; actives 9.2% (n = 290,000); AID 2315, 2010; Vero cells, Shiga toxin protein synthesis inhibition reporter; inhibition, % at 38.7 µM; in the data active means inhibition mostly above about 28%, no sharp cut-off; inactive means mostly below about 43%
Cycloheximide cs: Cycloheximide Counterscreen for Small Molecule Inhibitors of Shiga Toxin; cell reporter, cycloheximide protein synthesis inhibition counterscreen; max response, %; AID 2314, 2010; actives 12% (n = 300,000); in the data active means max response mostly above about 13%, no sharp cut-off; inactive means mostly below about 14%; further: read at 38.3 µM for the half of the compounds with a filed dose
NS1 inh: qHTS Assay for Inhibitors of Influenza NS1 Protein Function; Potency, µM (highest dose often 46.1 µM); AID 2326, 2010; actives 0.4% (n = 270,000); calls by dose curve; further: actives are rising curves; nearly all actives have a fitted effect of over 50% in size
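OD600 was taken as the measure of yeast growth restored by compound in an NS1-expressing S. cerevisiae strain. Cells had been washed out of glucose medium and diluted 1:100 into galactose -URA medium, pH 6.0.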
Pf growth 48h: Primary qHTS for delayed death inhibitors of the malarial parasite plastid, 48 hour incubation | P. falciparum luciferase growth in erythrocytes, 48 h | Potency, µM (highest dose often 28.7 µM), usual class: inhibitors | actives 5.9% (n = 310,000) | AID 504832, 2011
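Cell-based growth assay: transgenic P. falciparum expressing firefly luciferase, cultured in red cells within RPMI 1640 containing 0.5% w/v Albumax, 24 mM bicarbonate and gentamycin. A drop in luciferase activity indicates inhibition.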
Giardia FBPA inh: qHTS Assay for Inhibitors of Fructose-1,6-bisphosphate Aldolase from Giardia Lamblia | purified Giardia FBPA | Potency, µM (titrated, usually from 59.6 µM), most hits filed as inhibitors | actives 0.71% (n = 290,000) | AID 2451, 2010; further: nearly all actives have a fitted effect of over 55% in size
Target sequence (A8B2U2 whole entry, looked up): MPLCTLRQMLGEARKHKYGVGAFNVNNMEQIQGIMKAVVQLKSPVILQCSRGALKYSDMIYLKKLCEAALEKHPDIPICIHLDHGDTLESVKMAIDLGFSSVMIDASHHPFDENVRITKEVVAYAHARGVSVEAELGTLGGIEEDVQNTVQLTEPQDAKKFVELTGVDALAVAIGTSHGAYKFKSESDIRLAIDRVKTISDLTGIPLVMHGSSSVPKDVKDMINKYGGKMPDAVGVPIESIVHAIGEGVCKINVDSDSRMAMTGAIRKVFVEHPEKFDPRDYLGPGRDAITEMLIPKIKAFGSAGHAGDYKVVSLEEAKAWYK
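Giardia FBPA (40 nM reagent) was preincubated 10 min at RT with compound (up to 57.5 uM final), then substrate plus GAPDH/TPI/NAD/arsenate coupling system with diaphorase/resazurin was added; resorufin fluorescence (525/598 nm) was read after 20 min.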
Pf growth 96h: Primary qHTS for delayed death inhibitors of the malarial parasite plastid, 96 hour incubation. P. falciparum luciferase reporter growth, 96 h. Potency, µM (highest dose often 28.7 µM), actives largely listed as inhibitors. actives 6.9% (n = 320,000)
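Erythrocytes infected with luciferase-expressing P. falciparum were dispensed at 2% hematocrit and 0.05% parasitemia (final), then incubated with compounds 96 hours at 37 C in 5% CO2. Luminescence after detection reagent addition reported growth.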
Hits are given with their value; – = inactive; ? = inconclusive; · = not tested or not shown; [ ] = another dose, or the depositor's remark. Most compounds without a hit are left out; they make up all but 21% or so of the library. Unless noted, the call rests on the fitted dose curve; in most records, active means well fitted curve in the direction sought with a large enough effect; inconclusive means small, poorly fitted or top-dose-only effect, or another doubt; inactive means no such curve, though single readings can be large; an effect the other way counts as inactive or inconclusive.

SMILES | Shiga toxin inh | Cycloheximide cs | NS1 inh | Pf growth 48h | Giardia FBPA inh | Pf growth 96h
O=C(N/N=C\c1c(O)ccc2ccccc12)c1cncc(Br)c1 | – | – | – | 2.94µM | – | 2.33µM
CCn1c(=NC(=O)CCS(=O)(=O)c2ccccc2)sc2cccc(OC)c21 | – | – | – | – | · | ?
CC(Sc1ccccc1)C(=O)N1CCN(S(=O)(=O)c2ccccc2C(F)(F)F)CC1 (stereo not given) | – | – | – | – | · | –
CC(NC(=O)C12CC3CC(CC(O)(C3)C1)C2)c1ccc(Cl)cc1Cl (stereo not given) | – | – | – | – | – | –
CC1CN(C(C)C(=O)NC(c2ccccc2)c2ccccc2)CC(C)O1 (stereo not given) | – | – | – | – | – | –
CCOc1nc(C)ccc1-c1noc(-c2ccco2)n1 | – | 32 | – | – | – | –
COCC(=O)NC1CC(C)(C)Cc2c1cnn2-c1ccc(F)cc1 (stereo not given) | – | – | – | ? | – | ?
COC(=O)NNC(=O)C(C)Oc1ccc(Cl)cc1Cl (stereo not given) | – | – | – | – | – | ·
S=C(Nc1ccccc1)N1CCn2cccc2C1c1cccnc1 (stereo not given) | – | – | – | – | – | –
CC(=O)Nc1ccc(Br)c2ccccc12 | – | – | – | – | – | ?
Cn1cc(/C=C2\SC(=S)N(N3CCOCC3)C2=O)c2ccccc21 | – | – | – | – | – | –
COc1ccccc1-c1ccc2ncnc(N(C)Cc3ccco3)c2c1 | · | · | · | · | – | ·
CCCN1CCCC(c2cccc(O)c2)C1 (stereo not given) | · | · | – | · | – | ·
Cc1ccc2c(c1)CCCN2C(=O)Nc1ccc2c(c1)OCO2 | 30 | 46 | – | – | ? | ?
CCCNC(=O)c1nnsc1S(=O)(=O)c1ccc(Cl)cc1 | – | 27 | · | – | – | –
CCOC(=O)N1CCN(C(=O)c2c[nH]c3ccc(S(=O)(=O)N(C)c4cccc(C)c4)cc3c2=O)CC1 | – | – | – | – | – | –
O=S(=O)(c1ccccc1)N1CCC2(CC1)CN(Cc1ccccc1)C2 | · | · | · | · | – | ·
COC(=O)C1=C(C)NC2=C(C(=O)CC(C)(C)C2)C1c1ccccn1 (stereo not given) | – | – | – | – | – | 9.28µM
Oc1ccc2ccccc2c1N=Nc1ccccn1 | – | – | – | ? | – | 6.6µM
COc1cc(C2NCc3ccccc3-n3cccc32)ccc1O (stereo not given) | – | – | ? | 2.6µM | – | ?
Cc1c(C#N)c(NC(=O)c2cccc(Cl)c2)n(Cc2ccccc2)c1C | – | – | – | 12µM | – | 13µM
Cc1cc[n+](Cc2ccccc2)cc1 | · | · | · | 3.7µM | · | 9.28µM
Cc1cc2nc(-c3ccc4c(c3)CCC4)ccn2n1 | 46.2 | 20.4 | – | – | – | –
Cc1oc(=O)c(NC(=O)c2ccc(Cl)cc2)cc1C(=O)c1ccccc1 | 132.0 | 65.2 | – | ? | – | –
COCCNC(=S)Nc1cc2oc3ccccc3c2cc1OC | – | 15.6 | – | ? | – | –
SMILES | Shiga toxin inh | Cycloheximide cs | NS1 inh | Pf growth 48h | Giardia FBPA inh | Pf growth 96h
Cc1cccc(C(=O)NCC(=O)NCC(c2ccco2)N2CCCCC2)c1 (stereo not given) | · | · | · | – | · | –
CCOC(=O)c1[nH]c(=O)c2ccccc2c1O | – | – | – | – | ? | –
COC(=O)c1[nH]c2cc(OC)c(OC)cc2c1NC(=O)CN1C[C@H]2C[C@@H](C1)c1cccc(=O)n1C2 | · | · | · | – | · | ?
CSC1=NC(NCCCO)c2c(sc3c2CC(C)(C)OC3)N1 (stereo not given) | – | – | – | ? | – | 9.3µM
COc1ccccc1-n1nnnc1SCC(=O)N1CCCC1=O | – | – | – | – | · | –
O=C(N/N=C/c1c(O)ccc2ccccc12)c1ccc(Br)o1 | – | 18.0 | – | ? | – | –
Cc1ccc(C(=O)NC(=S)N2CCCCCC2)cc1 | · | · | · | – | · | ?
O=C(CCCSc1nc2ccccc2s1)NC1=NCCS1 | – | 17.8 | – | – | – | –
CC(C)NC(=O)N1CCC2(CC1)CCN(C(=O)c1ccco1)CC2 | · | · | · | · | – | ·
CCCNC(=O)[C@H](C)NC(=O)c1ccc(Br)cc1 | – | – | – | – | – | –
O=C(Cc1ccc(F)cc1)Nc1ccc(Cl)cn1 | – | 25.7 | – | – | – | –
O=C(CN1C2=NCCN2c2ccccc21)c1ccco1 | – | – | – | · | – | 13µM
COc1ccc(C(=O)NC(=S)Nc2cc3oc4ccccc4c3cc2OC)cc1 | – | – | – | – | – | –
O=c1ccc2cc(S(=O)(=O)N3CCN(c4ccc(Cl)cc4)CC3)ccc2o1 | – | – | – | – | · | –
CC1(C)Cc2c(cnn2-c2ccc(F)cc2)C(NC(=O)C2=NNC(=O)CC2)C1 (stereo not given) | 39 | 29 | – | – | – | –
CCOc1ccccc1C1CC(c2ccc(Br)cc2)Nc2nc(N)nn21 (stereo not given) | – | – | – | ? | – | 7.4µM
CNS(=O)(=O)c1cccc(C(=O)Nc2cccc(Cl)c2)c1 | – | 35.0 | – | · | – | –
CC(=O)Nc1sc(N/N=C/c2ccccc2)nc1-c1ccc(C)cc1 | – | 18 | – | 7.4µM | – | ?
O=C(N/N=C/c1c(O)ccc2ccccc12)c1ccc[n+](CCO)c1 | – | – | – | 9.28µM | – | 5.22µM
Cc1ccccc1-n1ncc2c1CC(C)(C)CC2NC(=O)CCn1cncn1 (stereo not given) | – | – | – | ? | – | –
COC(=O)NCC(c1cccnc1)N1CCN(c2ccccc2)CC1 (stereo not given) | – | – | – | – | – | –
COC1=CC(=O)C(C(=O)c2ccccc2)=CC1=O | · | · | · | · | 1.1µM | ·
CCc1ccc2nc(NC(=O)C3CSC4(C)CCC(=O)N34)sc2c1 (stereo not given) | · | · | · | – | · | –
COc1ccc2[nH]cc(CCNc3ncncc3-c3c(C)noc3C)c2c1 | · | · | · | · | – | ·
COc1ccc(-c2nc(NC(C)=O)sc2-c2ccccc2)cc1 | – | – | – | ? | – | ?
SMILES | Shiga toxin inh | Cycloheximide cs | NS1 inh | Pf growth 48h | Giardia FBPA inh | Pf growth 96h
Fc1ccc(CN2CCN(c3ncnc4scc(-c5ccccc5)c34)CC2)cc1 | – | – | – | ? | – | 10µM
Cc1ccccc1-c1cncnc1NCCc1cnc[nH]1 | · | · | · | · | – | ·
O=C(Nc1ccc(Br)c2ccccc12)c1ccc2ccccc2c1O | 44.4 | 21.6 | – | 11.7µM | – | 9.28µM
CCN(CC)c1ccc(CN2CCC(C(=O)NCc3ccc(C)cc3)CC2)cc1 | – | – | – | – | – | –[1.15 µM]
Nc1nonc1-n1nnc(C(=O)N/N=C/c2ccccc2F)c1CN1CCc2ccccc21 | – | – | – | ? | – | –
COc1ccc(C(=O)N2CC3(CC(c4cccc(NC(=O)COc5ccc(Cl)cc5)c4)=NO3)C[C@@H]2C(N)=O)cc1 (stereo not given in full) | – | – | – | 10.4µM | – | 11.7µM
CC(C)(C)CN1CCN(Cc2c[nH]c3ccccc23)CC1CCO (stereo not given) | – | – | ? | – | – | ?
CCCCCCOC1(c2ccccc2)OC(=O)c2ccccc21 (stereo not given) | – | – | – | 10.4µM | – | 8.28µM
O=C1C=C(NCCN2CCOCC2)C(=O)c2cnccc21 | – | – | – | 1.5µM | ? | 1.7µM
O=C(NNC1OC(CO)C(O)C(O)C1O)c1cccc(Br)c1 (stereo not given) | – | – | · | – | – | –[5.75 µM]
CC(=O)OC1CCC2(C)C3CC(=O)C4(C)C(CC5OC6(CCC(C)CO6)C(C)C54)C3CC[C@H]2C1 (stereo not given in full) | · | · | · | · | – | ·
